The list is not random: actives were taken first. Their share in the collection is about 4.8%.
hgDAF12 agonist: hgDAF-12 agonism, primary luciferase screen; HEK293 GAL4-hgDAF12 UAS-luciferase reporter, agonist luminescence; normalized to butyrate control; activation, % at 6.8 µM; 370,000 tested, 1.8% active;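 active = activation above a cutoff set at the mean of all screened compounds plus 3 SD, cut at about 10% in these data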;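 also: 0% = DMSO wells and 100% = sodium butyrate wells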
NR1D1 modulator: modulators of human Rev-erb alpha DNA binding | P20393 | Rev-erbα–FITC-DNA binding, fluorescence polarization, 90 min | activity, % at 10 µM | 370,000 tested, 0.79% active;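 active = activity above about 14%, limit read from the data; passing the limit was not always enough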;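 also: 0% = DMSO wells with 35 nM protein and 100% = DMSO wells with 750 nM protein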
hcDAF12 agonist: H. contortus DAF-12 activation, primary screen. HEK293 hcDAF-12 lit1-tk-luc reporter, luminescence; 0% DMSO, 100% Δ7-dafachronic acid. activation, % at 6.8 µM. 370,000 tested, 1.4% active;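 active = activation above the mean of all tested compounds plus 3 SD, cut at about 5.5% in these data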;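 also: 100% = response to 3 µM Δ7-dafachronic acid high control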
DAX1 inh-1: NR0B1 (DAX1) inhibition | AID 504766 | HEK293 Gal4-DAX1 luciferase reporter, luminescence | inhibition, % at 6.75 µM | 340,000 tested, 0.99% active;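 active = inhibition above the mean over all tested compounds plus 3 SD, cut at about 4.2% in these data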;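 also: 0% = DAX1-transfected cells with DMSO and 100% = empty-vector control cells with DMSO; inhibition shows as a rise in luminescence from relieved DAX1 repression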
Target sequence (P51843 207-470 limits assumed): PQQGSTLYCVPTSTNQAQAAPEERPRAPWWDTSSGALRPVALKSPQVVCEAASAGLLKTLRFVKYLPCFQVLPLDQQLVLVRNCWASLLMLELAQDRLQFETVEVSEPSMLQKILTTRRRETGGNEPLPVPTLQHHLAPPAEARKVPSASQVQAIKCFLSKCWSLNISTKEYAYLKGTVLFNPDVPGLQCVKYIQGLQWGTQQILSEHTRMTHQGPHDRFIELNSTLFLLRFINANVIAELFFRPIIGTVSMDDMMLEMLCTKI
ssDAF12 agonist: S. stercoralis DAF-12 activation, primary screen | HEK293 ssDAF-12/GRIP1 lit1-tk-luc reporter, luminescence; % of 3 µM dafachronic acid response | activation, % at 6.8 µM | 370,000 tested, 1% active | AID 652126;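 active = activation above the mean over all tested compounds plus 3 SD, cut at about 0.9% in these data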;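 also: 0% = DMSO-only wells and 100% = 3 µM delta7-dafachronic acid wells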
DAX1 inh-2: blocks DAX1 repression of SF-1 activated StAR promoter; inhibition, % at 6.8 µM; HEK293T StAR-luciferase reporter, SF-1/DAX-1 repression relief; 370,000 tested, 1.1% active;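 active = inhibition above the mean over all tested compounds plus 3 SD, cut at about 3.6% in these data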;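 also: 0% = DAX-1 cells with DMSO and 100% = cells lacking DAX-1 with DMSO; higher inhibition means more luminescence from relief of DAX-1 repression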
DAX1 conf: confirmation of human DAX1 (NR0B1) inhibitors | shares compounds with DAX1 inh-2 | HEK293T StAR-promoter luciferase reporter, SF-1/DAX-1 repression | inhibition, % at 6.8 µM | 2,400 tested, 87% active | AID 652134;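 active = inhibition above the average of every tested compound plus 3 SD, cut at about 3.8% in these data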;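 also: 0% = DAX-1 cells with DMSO and 100% = no DAX-1 control cells with DMSO; active compounds raise luminescence by relieving repression of the StAR reporter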
SF1 mutant ctr: nonselective inhibitor or artifact in SF-1 mutant DAX1 counter-screen. shares compounds with DAX1 inh-2. HEK293 StAR-luciferase, SF-1 AF2 mutant, luminescence. inhibition, % at 6.8 µM. 2,400 tested, 78% active;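 active = inhibition above the mean of all tested compounds plus 3 SD, cut at about 3% in these data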;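 also: 0% = DAX-1 transfected cells with DMSO and 100% = cells without DAX-1 with DMSO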
Starred values were filed as active, the others as inactive; nt = no result given.

SMILES	hgDAF12 agonist	NR1D1 modulator	hcDAF12 agonist	DAX1 inh-1	ssDAF12 agonist	DAX1 inh-2	DAX1 conf	SF1 mutant ctr
O=C(c1ccc2nc(Cc3ccccc3F)oc2c1)N1CC[C@H](O)C1	6	2	4	0	-1	6.2*	5.9*	1
COc1nc(OC)nc(N2CCC(C(=O)NCc3cccc(OC)c3OC)CC2)n1	-2	-1	-3	nt	-1	-1	nt	nt
COc1ccc(C(CNC(=O)c2ccc(C)c(S(=O)(=O)Nc3ccccc3OC)c2)N2CCCC2)cc1 (stereo not given)	3	-1	2	1	-1	5.3*	6.2*	5.3*
OC[C@H]1O[C@H](c2nc(-c3nc(-c4cccs4)no3)cs2)C[C@@H]1O	12*	1	3	nt	0	4.8*	5.7*	3
COc1ccc(CNS(=O)(=O)/C=C/c2ccc(OC)cc2CNC(=O)OC(C)(C)C)cc1	0	-3	-4	nt	-1	-1	nt	nt
COc1ccc(C(CNC(=O)c2cccc(S(=O)(=O)Nc3ccccc3OC)c2)N2CCCCC2)cc1 (stereo not given)	2	2	0	2	-1	6.9*	5.9*	4.2*
Cc1nc2ccc(NC(=O)CS(=O)(=O)c3ccccc3)cc2s1	7	1	1	1	0	6.0*	5.6*	3.0*
Cc1ccc(C)c(NC(=O)CN(C)C(=O)c2cc3ccccc3oc2=O)c1	6	2	3	1	0	5.9*	6.8*	5.6*
COC(=O)CSc1nc(N)c(C#N)c(-c2ccc(O)cc2)c1C#N	0	-5	-2	2	-2	-1	nt	nt
O=C(Nc1nnc(-c2ccco2)s1)c1ccccc1	11*	7	6.5*	-1	0	6.6*	16*	6.2*
C[C@H]1[C@@H](Cc2cc(Cl)cc(Cl)c2)N(c2ccccc2)c2ccccc2CN1Cc1ccccc1	4	5	0	nt	-1	5.0*	-2	-1
CCc1ccccc1CNC(=O)C1CCC(CNS(=O)(=O)c2cccc3cccnc23)CC1 (stereo not given)	-1	4	-2	nt	-1	0	nt	nt
O=C(O)c1cccc(N2C(=O)c3ccc4c5c(ccc(c35)C2=O)C(=O)N(c2cccc(C(=O)O)c2)C4=O)c1	-2	5	0	4	-1	0	nt	nt
COc1ccc(S(=O)(=O)N2CCN(C(=O)C3COc4ccccc4O3)CC2)cc1 (stereo not given)	-1	-24	-1	0	-1	-1	nt	nt
O=C(O)Cc1cccc(-c2ccccc2)c1	nt	2	nt	nt	nt	nt	nt	nt
O=C(NC(=S)Nc1ncccn1)c1ccc(F)cc1	5	-2	3	3	0	1	nt	nt
O=C(COc1ccc(Br)cc1Cl)NC(=S)Nc1ccccn1	3	0	5	5.2*	0	4.8*	16*	3.0*
C[C@H](CCC(=O)N(c1ccccc1)c1ccccc1)CC1CCCCC1	0	7	0	nt	-1	0	nt	nt
O=C(c1ccc2c(c1)OCO2)N1CCC(Oc2cccnc2)CC1	1	1	-2	nt	-1	-1	nt	nt
O=C(NC1CC1)c1cc2cc3ccccc3nc2s1	10	7	1	1	0	4.9*	7.6*	4.6*
O=C(Nc1ccccc1C(F)(F)F)c1cc(-c2ccco2)on1	7	6	2	3	0	1	nt	nt
COc1ccccc1CCNC(=O)COc1cccc2c1OC(C)(C)C2	-3	5	-2	0	-1	4.6*	0	0
Cc1nc(-c2cccc(NC(=O)c3ccco3)c2)cs1	3	-4	-2	0	-1	4.7*	2	0
CCOC(=O)C1(Cc2cccc(OC)c2)CCCN(C(=O)CSC)C1 (stereo not given)	7	1	2	4	-1	0	nt	nt
O=C(Nc1nnc(SCc2ccccc2)s1)c1cccc([N+](=O)[O-])c1	-3	-2	-2	0	-2	0	nt	nt
COc1ccc(-c2ncn(CCc3ccccc3OC)c2CC(C)C)cc1	-5	2	-2	nt	-2	-3	nt	nt
CN1CCN(c2ccc(NC(=O)c3ccco3)cc2Cl)CC1	10	5	5.9*	0	0	15*	12*	5.2*
Cc1ccc(C(=O)NCCC(=O)N2CCOCC2)cc1	9	-4	4	1	0	10*	6.3*	3.3*

Screens: PubChem BioAssay, several laboratories
